A word on the AC50: it is the concentration at which the activity in the assay is half-maximal.

SMILES strings stand for the structures. Calls of active or inactive are those of the source. Rule for the calls: active = hit-call score of the fitted dose curve at least 0.9, where 1 is the maximum; inactive = score below 0.9.

Data on 16 compounds can be found in PubChem BioAssay (EPA / NIEHS).

The subject of test [1] is TTR (gene 7276). Briefly: CCTE_GLTED_hTTR_0.125uM: CCTE's human Transthyretin (hTTR) Inhibition Assay, with 0.125uM TTR, Great Lakes Toxicology and Ecology Division (GLTED) Lab (AID 2284431).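 Note: hits lower the fluorescence signal relative to DMSO baseline.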 Summed up: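 Activity is defined as decreased ANSA fluorescence (ex 380, em 475) from human transthyretin, 0.125uM, following 2-hour chemical exposure in a cell-free setup, with DMSO as baseline.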

Test [2] is described as follows: CCTE_Padilla_ZF_Score.Spine: CCTE's 144 Hour Post-fertilization zebrafish Assay Score for Spine Malformation, Padilla Lab (AID 2284407). Summed up:
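Wild-type zebrafish embryos, one per well in Hanks' solution, dosed at 6–8 hpf in sealed plates at 26C, 14:10 h light:dark; rinsed at 5 dpf. Two blinded assessors scored spinal defects by stereomicroscopy at 6 dpf; fitted versus DMSO.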

Test [3] in a line: CCTE_Padilla_ZF_Score.Swim_bladder: CCTE's 144 Hour Post-fertilization zebrafish Assay Score for Swim Bladder Malformation, Padilla Lab (AID 2284408). The procedure, abridged: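 Wild-type zebrafish embryos, one per well in 10% Hanks', dosed at 6–8 hpf, sealed, reared at 26C and rinsed at 5 dpf. Blinded assessors scored uninflated swim bladder by stereomicroscopy at 6 dpf, relative to DMSO.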

The nature of test [4]: CCTE_Padilla_ZF_Score.Position: CCTE's 144 Hour Post-fertilization zebrafish Assay Score for Position, Padilla Lab (AID 2284409). The procedure, abridged: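 Wild-type zebrafish embryos (with chorions) exposed singly from 6–8 hpf in sealed wells of Hanks' solution at 26C, rinsed at 5 dpf. At 6 dpf, blinded assessors scored abnormal water-column position by brightfield stereomicroscopy, relative to DMSO.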

Test [5] can be described thus: CCTE_Padilla_ZF_Score.Living: CCTE's 144 Hour Post-fertilization zebrafish Assay Score for Viability, Padilla Lab (AID 2284410).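 Note: larval death at 6 dpf judged by absent heartbeat or coagulation.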 The procedure, abridged: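 Wild-type zebrafish embryos were exposed singly from 6–8 hpf in sealed wells of Hanks' solution at 26C, then rinsed at 5 dpf. At 6 dpf, blinded assessors scored mortality (no heartbeat or coagulation) by stereomicroscopy, fitted against DMSO.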

Test [6] in a line: CCTE_Padilla_ZF_Score.Tail: CCTE's 144 Hour Post-fertilization zebrafish Assay Score for Tail Malformation, Padilla Lab (AID 2284414). The procedure, abridged: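 Wild-type zebrafish embryos, one per well in 200 uL 10% Hanks', dosed at 6-8 hpf, sealed, and kept at 26 C on a 14:10 h light cycle. Chemical was rinsed out at 5 dpf. Blinded brightfield scoring of tail defects followed at 6 dpf.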

Test [7] is described as follows: CCTE_Padilla_ZF_Score.Blood_pooling: CCTE's 144 Hour Post-fertilization zebrafish Assay Score for Blood Pooling, Padilla Lab (AID 2284415). Summed up: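 Wild-type outbred zebrafish embryos, one per well in 10% Hanks', exposed from 6–8 hpf in sealed plates at 26C on 14:10 h light:dark, rinsed at 5 dpf. Blinded stereomicroscope scoring of blood pooling at 6 dpf; gain-of-signal versus DMSO.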

Test [8] in a line: CCTE_Padilla_ZF_Score.Any: CCTE's 144 Hour Post-fertilization zebrafish Assay Score for Any Mortality or Malformation, Padilla Lab (AID 2284416). Summed up: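 Wild-type zebrafish embryos with chorions, one per well in 10% Hanks' from 6–8 hpf, dosed in sealed plates at 26 C, 14:10 h light:dark; rinsed at 5 dpf; blinded scoring at 6 dpf for death or malformation, versus DMSO.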

Test [9] relates to SRY-box transcription factor 17 (SOX17) Protein Expression, Deisenroth Lab, SOX17 (gene 64321). Description: CCTE_Deisenroth_DEVTOX-GLR_Endo_SOX17: CCTE's DevTox GLR-Endo Assay Evaluation of SRY-box transcription factor 17 (SOX17) Protein Expression, Deisenroth Lab (AID 2284413). The procedure, abridged:
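Seed RUES2-GLR cells 24 h; start endoderm differentiation; dose at 0 and 24 h (1 nM - 200 uM, 10 points); fix at 48 h, stain nuclei, image 5 fields/well; compute SOX17+/total cells vs 0.2% DMSO.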

Test [10] has as its system Brachyury (BRA) Protein Expression, TBXT (gene 6862). Description: CCTE_Deisenroth_DEVTOX-GLR_Endo_BRA: CCTE's DevTox GLR-Endo Assay Evaluation of Brachyury (BRA) Protein Expression, Deisenroth Lab (AID 2284417). The procedure, abridged:
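Percent BRA+ (mesoderm) RUES2-GLR cells after 48 h differentiation with two exposures, 1 nM - 200 uM; 0.2% DMSO control subtracted.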

Test [11] in a line: CCTE_Deisenroth_DEVTOX-GLR_Endo_CellCount: Viability Assessment in CCTE's DevTox GLR-Endo Assay, Deisenroth Lab (AID 2284420). Summed up:
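Measured 48 h after dosing: fluorescent nuclei counted by imaging in human RUES2-GLR cells under defined differentiation media, tested at 1 nM - 200 uM. Values are percent cell-count change relative to 0.2% DMSO.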

In test [12] the test system is SRY-box transcription factor 2 (SOX2) Protein Expression, Deisenroth Lab, SOX2 (gene 6657). Description: CCTE_Deisenroth_DEVTOX-GLR_Pluri_SOX2: CCTE's DevTox GLR-Pluri Assay Evaluation of SRY-box transcription factor 2 (SOX2) Protein Expression, Deisenroth Lab (AID 2284428). The procedure, abridged: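 Percent SOX2+ RUES2-GLR cells, determined by fluorescence microscopy after 48 h and two 24-h-interval chemical exposures spanning 1 nM–200 uM, served as the endpoint. Values are expressed relative to 0.2% DMSO; total cell counts assessed viability.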

The nature of test [13]: CCTE_Deisenroth_DEVTOX-GLR_Pluri_CellCount: Viability Assessment in CCTE's DevTox GLR-Pluri Assay Evaluation of Total Cell Counts, Deisenroth Lab (AID 2284430). The procedure, abridged:
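RUES2-GLR human pluripotent cells, seeded 24 h, then differentiated 48 h with two chemical exposures 24 h apart; 10-point series 1 nM - 200 uM. Fixed, nuclear-stained, imaged (5 fields/well); nuclei count as % change vs 0.2% DMSO.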

With `CC1=NN(c2ccc(S(=O)(=O)O)cc2)C(=O)C1N=Nc1ccccc1` (configuration not stated), in test [1], the AC50 is 5.69 µM (active).
Consider `C[N+](C)(C)CCCNS(=O)(=O)C(F)(F)C(F)(F)C(F)(F)C(F)(F)C(F)(F)C(F)(F)C(F)(F)C(F)(F)F`, for which the compound was classed as inactive in test [2], in [3], in [4], in test [6] and in test [7]. Besides, the AC50 is 50.1 µM (active) in test [5] and 26.2 µM (active) in test [8].
As to `COc1ccc(C(=O)c2ccccc2)c(O)c1`, in [1], the AC50 is 6.35 µM (active).
As to `CCCCCCCCCCCCc1ccc(O)cc1`, the AC50 in [1] was 1.62 µM (active).
On the same count and under the same terms, the value for `Cc1ccc(C)c(OCCCC(C)(C)C(=O)O)c1` was 0.499 µM (active).
With `O=C(OCCc1ccccc1)c1ccccc1`, in [1], the AC50 is 20.9 µM (active).
As to `CC1(C)[C@@H]2CC[C@@]1(C)C(=O)C2`, the compound was called inactive in test [9], in test [10], in test [11], in test [12] and in test [13].
As to `CC(C)(c1ccccc1)c1ccc(Nc2ccc(C(C)(C)c3ccccc3)cc2)cc1`, in test [1], the AC50 was 20.2 µM (active).
As for `COc1ccc(-c2coc3cc(O)cc(O)c3c2=O)cc1`, the AC50 in test [1] is 0.335 µM (active).
The same measure, in the same setting: with `O=S(=O)(O)c1ccc(N=Nc2c(O)ccc3ccccc23)cc1` the figure was 0.258 µM (active).
Turning to `O=C(O)C(F)(F)C(F)(F)C(F)(F)C(F)(F)C(=O)O`, the compound was classed as inactive in test [2], in test [3], in [4], in test [5], in test [6] and in [7]. Also, the compound was classed as inactive in [8].
Regarding `CCCCCCCCCCCC(=O)N(C)CC(=O)O`, the AC50 in [1] is 21.4 µM (active).
Same read-out and setting: the value for `Oc1ccccc1Cc1ccccc1O` was 3.62 µM (active); that for `CCCCCCCOC(=O)c1ccc(O)cc1` was 1.42 µM (active).
In the case of `CCCCCCOc1ccc(N)cc1`, the AC50 in test [1] is 21.2 µM (active).
Still for that read-out and setting: the value for `O=C(Oc1ccccc1)c1ccccc1O` was 4.91 µM (active).
